Tau fibril ThT = tau fibrillization inhibition (ThT binding) | recombinant tau K18 P301L, heparin-induced fibrillization, ThT fluorescence | Potency, µM (top dose mostly 57.4 µM), without a hit: at the top dose activity, negative = inhibition, most hits filed as inhibitors | actives 2.1% (n = 270,000); note: nearly all actives have a fitted effect of over 55% in size
Target sequence (P10636 561-689 P618L limits assumed): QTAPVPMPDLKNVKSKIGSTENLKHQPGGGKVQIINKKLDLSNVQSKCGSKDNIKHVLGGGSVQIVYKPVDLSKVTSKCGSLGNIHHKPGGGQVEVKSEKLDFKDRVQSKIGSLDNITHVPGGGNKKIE
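Using a mix of unlabeled (15 uM) and Alexa 594-labeled (0.24 uM) tau K18 P301L, heparin-triggered fibrillization over 6 hr at 37 C was scored by ThT fluorescence.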
Tau fluor counter = counter-screen for tau fibril formation inhibitors; tau K18 P301L Alexa594 fluorescence, heparin fibrillization; Potency, µM (titrated, usually from 57.7 µM), for inactives: at the highest dose activity change, negative = decrease; actives 0.93% (n = 280,000); AID 1463; note: nearly all actives have a fitted effect of over 55% in size
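Human tau K18 P301L (15 uM unlabeled, 0.24 uM Alexa 594-labeled) in 100 mM sodium acetate pH 7 with 20 uM heparin, 6 hr at 37 C. ThT 30 uM added, 1 hr ambient; Alexa 594 FP and total fluorescence read at 555/632 nm.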
Tau fibril FP = tau fibrillization inhibition (FP). P10636. K18 P301L tau heparin fibrillization, Alexa594 FP, 6 h. Potency, µM (titrated, usually from 57.7 µM), for inactives: at the top dose activity, negative = inhibition, hits mostly inhibitors. actives 0.39% (n = 280,000). AID 1468; note: nearly all actives have a fitted effect of over 55% in size
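FP of Alexa 594-tau after heparin (20 uM) induction. Substrate: human K18 P301L, 15 uM unlabeled, 0.24 uM labeled. Buffer 100 mM sodium acetate pH 7. 6 hr, 37 C.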
HPGD block = blocks human HPGD enzyme activity; P15428; purified HPGD, NADH fluorescence kinetic, PGE2 substrate; Potency, µM, inactives show at the highest dose activity change, negative = inhibition, hits mostly inhibitors; actives 4.3% (n = 150,000); active = well fitted inhibition curve with a large enough effect, not every such curve was filed as active; inconclusive = small, poorly fitted or top-dose-only effect, or another doubt; inactive = no such curve, though single readings can be large or run the other way
Target sequence (P15428 whole entry, looked up): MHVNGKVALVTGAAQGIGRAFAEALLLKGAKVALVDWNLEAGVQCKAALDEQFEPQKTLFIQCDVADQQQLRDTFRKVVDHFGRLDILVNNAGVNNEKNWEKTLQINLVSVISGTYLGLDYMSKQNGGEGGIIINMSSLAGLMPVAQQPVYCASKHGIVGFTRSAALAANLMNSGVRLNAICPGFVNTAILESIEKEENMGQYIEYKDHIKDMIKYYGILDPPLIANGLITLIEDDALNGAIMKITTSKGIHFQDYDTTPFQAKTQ
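NADH formation kinetics: reaction with 30 uM PGE2 and 1 mM NAD+ (final), 20 nM enzyme, Tris-HCl pH 8 with Tween 20, after 15 min compound preincubation at room temperature. Fluorescence change, last versus first of five reads.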
NPSR antag = antagonists of human neuropeptide S receptor cAMP signaling; AID 1461; actives 1% (n = 220,000); CHO-NPSR cells, cAMP TR-FRET, antagonist mode; Potency, µM (top dose mostly 38.3 µM), inactives show at the top dose activity change, negative = inhibition, hits mostly inhibitors; Q6W5P4; note: nearly all actives have a fitted effect of over 50% in size
Target sequence (Q6W5P4 whole entry, looked up): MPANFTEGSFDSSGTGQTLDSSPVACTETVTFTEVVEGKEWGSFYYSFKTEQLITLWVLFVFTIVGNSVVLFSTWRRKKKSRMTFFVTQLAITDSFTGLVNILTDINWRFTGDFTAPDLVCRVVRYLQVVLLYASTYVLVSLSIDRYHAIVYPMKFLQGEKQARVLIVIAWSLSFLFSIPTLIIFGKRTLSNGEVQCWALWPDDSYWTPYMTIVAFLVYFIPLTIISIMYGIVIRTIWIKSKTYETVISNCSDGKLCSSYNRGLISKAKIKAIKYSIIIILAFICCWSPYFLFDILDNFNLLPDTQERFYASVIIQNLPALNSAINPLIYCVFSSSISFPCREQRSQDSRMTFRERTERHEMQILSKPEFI
ALDH1A1 inh = ALDH1A1 (human) enzyme inhibition. Potency, µM (highest dose often 75.3 µM), for the others: at the highest dose activity, negative = inhibition, hits mostly inhibitors. P00352. actives 7.3% (n = 220,000). Purified ALDH1A1, NADH fluorescence, propionaldehyde substrate; active = well fitted inhibition curve with a large enough effect, not every such curve was filed as active; inconclusive = small, poorly fitted or top-dose-only effect, or another doubt; inactive = no such curve, though single readings can be large or run the other way;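 note: plate controls were no enzyme wells and a reference inhibitor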
* marks the source's active call; other numbers are inactive results; ? = inconclusive; . = no result shown; [ ] = remark or other dose. Hits are enriched below; roughly 9.5% of the tested compounds scored in any of these assays. Unless noted, calls come from the whole dose curve; as a rule, active = well fitted curve in the direction sought with a large enough effect; inconclusive = small, poorly fitted or top-dose-only effect, or another doubt; inactive = no such curve, though single readings can be large; an effect the other way counts as inactive or inconclusive. Unless noted, % is set by controls: 0 for no effect and ±100 for the full control effect; potency is the fitted concentration of half-maximal effect.

SMILES	Tau fibril ThT	Tau fluor counter	Tau fibril FP	HPGD block	NPSR antag	ALDH1A1 inh
COc1cccc(NC(=O)c2cc3c(-c4ccc(Cl)cc4)nn(C)c3s2)c1	1.4%	?	15.8µM*	.	.	.
O=C(NC(=S)Nc1cccc(NC(=O)c2ccccc2Cl)c1)c1cccs1	15.4%	-3.0%	?	-9.0%	-22.8%	4.47µM*
O=C(CN1C(=O)CCC1=O)NCC12CC3CC(CC(C3)C1)C2	1.3%	7.5%	0.2%	-5.2%	-20.2%[46.1 µM]	1.12µM*
COc1cc(NS(=O)(=O)c2cnc(N)nc2)cc(OC)c1	-0.1%	-1.6%	-0.4%	.	.	.
O=C(CSc1nnc(-c2cccs2)n1-c1ccccc1)N1CCCC1	-5.0%	-1.9%	-0.4%	25.1µM*	-11.0%[46.1 µM]	?
COCCNC(C(=O)Nc1cc(Cl)cc(Cl)c1)c1ccccc1 (stereo unspecified)	-3.0%	-15.0%	-2.0%	-9.9%	-5.7%[46.1 µM]	14.1µM*
CC1(C)CC(CCN(Cc2ccccc2)C(=O)c2ccco2)(c2ccccc2)CCO1 (stereo unspecified)	-11.4%	-5.0%	7.6%	-12.0%	?	25.1µM*
CC(=O)NCCc1ccc(O)c(O)c1	?	?	?	?	-10.1%[46.1 µM]	28.2µM*
O=C(CN1C(=O)C2(SCC(=O)N2c2cccc(F)c2)c2ccccc21)NCCc1ccccc1 (stereo unspecified)	3.0%	-12.0%	-3.9%	.	.	.
CCOc1cc(N2CCOCC2)c(OCC)cc1NC1=NCCCCC1	-19.4%	-14.3%	3.1%	-9.5%	-24.4%[46.1 µM]	4.9%
CCN(CC)S(=O)(=O)c1ccc(NC(=O)COC(=O)CCc2cc(OC)c(OC)c(OC)c2)cc1	-7.5%	?	-8.5%	-4.5%	22.3%	2.51µM*
O=C(CCCn1c(=O)c2cccn2c2ccccc21)NCc1ccccc1Br	10.0%	16.2%	-5.4%	.	.	.
CC1CCc2cccc3c2N1c1cc(C#N)c(C#N)cc1O3 (stereo unspecified)	?	?	6.0%	-5.9%	-29.6%[46.1 µM]	12.3%
O=C(CSc1nnc(-c2cc3ccccc3cc2O)n1Cc1ccco1)N1CCc2ccccc2C1	-16.8%	?	-5.2%	-21.3%	-18.8%[46.1 µM]	35.5µM*
CC1=NN(C(=O)c2cc(C)nn2C)C(O)(C(F)(F)F)C1 (stereo unspecified)	5.3%	10.6%	5.9%	-2.5%	6.1%	-3.0%
C[C@H]1Cc2c(-c3ccccc3)nc3c(c2CO1)CN(S(=O)(=O)c1ccc2c(c1)OCCN2C)CC3	9.8%[11.5 µM]	8.1%[11.6 µM]	1.6%[11.6 µM]	-9.2%	.	-3.6%[13.5 µM]
COc1ccc2c(c1)c1c(c(=O)n(-c3ccc(C)cc3)c(=O)n1CC(=O)N1CCCC1)n2C	0.0%	-2.6%	0.2%	.	.	.
COCCNC(=O)c1ccc2c(c1)N(Cc1c(F)cccc1Cl)C(=O)c1ccccc1S2	-3.6%	-25.6%	-1.0%	.	.	.
CC(C)C(=O)Nc1cccc(NC(=S)NC(=O)c2ccc(Cl)cc2)c1	?	?	-14.8%	-8.0%	-25.1%[46.1 µM]	10µM*
O=C(NC(=S)Nc1ccc(Cc2ccncc2)cc1)c1ccccc1	-14.1%	-0.6%	-3.3%	?	-20.3%	17.8µM*
O=Cc1ccccc1Oc1ccccc1	-3.3%	7.9%	11.8%	0.0%	-14.5%[46.1 µM]	-9.0%
CSc1nc(N)nc(SCC(=O)c2ccccc2)c1C#N	?	?	?	-28.7%	-19.5%[46.1 µM]	?
O=C1/C(=C/c2ccco2)CCc2ccccc21	?	-14.1%	2.9%	-7.1%	-30.7%	28.2µM*
C/C(=N\NC(=O)c1ccc(Cl)c(S(=O)(=O)Nc2ccccc2Cl)c1)c1ccncc1	-9.4%	-5.9%	3.0%	-0.6%	-9.1%	?
C/C(=N\Nc1nc2c(s1)CCCC2)c1ccc(Cl)cc1	14.1µM*	25.1µM*[quencher]	-12.0%	-14.4%	-11.5%[46.1 µM]	28.2µM*
SMILES	Tau fibril ThT	Tau fluor counter	Tau fibril FP	HPGD block	NPSR antag	ALDH1A1 inh
N#Cc1nc(COc2ccc(Cl)cc2)oc1N1CCCCCC1	-18.9%	-18.1%	-2.5%	?	?	?
Cc1ccc(S(=O)(=O)Nc2ccc(O)c3ncccc23)cc1	-14.2%	-12.3%	6.1%	.	-27.6%	1.26µM*
COc1cccc(CNC(=O)C23CN(Cc4ccccc4)CC2C(c2ccc([N+](=O)[O-])cc2)=NO3)c1 (stereo unspecified)	-8.2%	-9.9%	10.1%	-8.0%	-24.8%[46.1 µM]	?
CCC1CN(C(=O)NCc2ccc(C)cc2)c2ccccc2O1 (stereo unspecified)	?	15.8µM*[quencher]	?	.	.	.
O=C1Nc2c(c(=O)[nH]c(=O)n2-c2ccc(Cl)cc2)C1(NS(=O)(=O)c1ccccc1)C(F)(F)F (stereo unspecified)	-3.6%	-10.5%	-18.0%	.	.	.
NC(=S)NNc1cc(Cl)cc(Cl)c1	?	-21.1%	?	-14.4%	-4.3%[46.1 µM]	2µM*
NC1=NC(=O)/C(=C/c2cn(CCC(=O)O)nc2-c2ccc(F)cc2)S1	-8.6%	-5.2%	-7.0%	25.1µM*	8.4%	-15.2%
Cc1ccc(-c2nc(CS(=O)CC(=O)NCCc3ccc(Cl)cc3)c(C)o2)cc1 (stereo unspecified)	-9.1%	-9.3%	2.4%	.	.	.
COCCNC(=O)CN1C(=O)c2cccnc2Sc2ccccc21	-10.0%	-14.2%	-16.8%	.	.	.
CCOC(=O)c1cnc2ccc(Cl)cc2c1Nc1ccc(S(=O)(=O)Nc2ncccn2)cc1	?	-6.8%	-1.4%	-15.7%	-19.5%	16.7%
O=C(CSc1cccs1)Nc1ccc2ccccc2c1	-2.7%	-28.0%	-9.1%	28.2µM*	6.9%[46.1 µM]	?
COc1ccc(C)cc1NC(=O)CC1COc2ccccc2O1 (stereo unspecified)	-11.0%	-22.0%	-1.0%	.	-1.5%	-0.6%
CC(C)(C)c1nnc(SCC(=O)c2ccccc2)n(N)c1=O	-3.7%	-3.7%	3.7%	25.1µM*	4.3%	9.0%
CN(Cc1ccco1)c1ccnc(-c2ccoc2)n1	22.4µM*	?	?	-18.5%	.	?
Cc1cc(=O)[nH]c(SCC(=O)c2ccccc2)c1C#N	-12.2%	-6.6%	-11.2%	?	-1.6%[46.1 µM]	17.8µM*
C[C@@H](N1CCOCC1)[C@@](O)(c1ccccc1)c1ccccn1	.	.	.	-2.3%	.	1.2%[13.5 µM]
CCOc1cc(N(CC)CC)ccc1/C=C(/C#N)c1nc2ccccc2[nH]1	?	10µM*[quencher]	11.0%	-9.6%	?	-12.1%
COc1ccccc1/C=C/c1nc(C#N)c(NCCc2ccccc2)o1	?	3.55µM*[quencher]	?	.	.	.
CC(=O)Nc1cccc(NC(=O)CSc2nnnn2C(C)C)c1	-10.7%	1.0%	5.0%	-3.2%	7.3%[46.1 µM]	14.1µM*
CC(C)(C)NS(=O)(=O)c1ccc(/C=C/C(=O)O)cc1	-3.7%	-3.0%	-4.4%	.	7.7%	0.0%
CCC1NC(=S)NC(C)=C1C(=O)c1ccccc1 (stereo unspecified)	-2.6%	1.0%	0.4%	.	10.0%	?
NC(=O)c1c(NC(=O)c2cc(-c3ccc(F)cc3)on2)sc2c1CCCC2	31.6µM*	-21.6%	?	.	.	.
CNc1ccc(S(=O)(=O)NCC(=O)OCC(=O)Nc2cccc(Cl)c2Cl)cc1[N+](=O)[O-]	?	-11.1%	3.5%	-16.3%	5.7%	?
CC(C)(C)c1csc(NC(=O)c2ccc3nccnc3c2)n1	-17.2%	-12.8%	-3.3%	10µM*	0.0%[46.1 µM]	?
CCCc1noc2c1/C(=N\O)CC(CC(C)SCC)C2 (stereo unspecified)	-16.5%	-21.2%	-8.2%	8.91µM*	-19.6%[46.1 µM]	?
